Source: the supplement of paper PMC11417369
± gives the standard deviation of the averaged measurements. Over roughly 25,000 sequences, “ln(normalized median fluorescence intensity)” has its median near 8.6; the highest 2% begin near 10. Shown is part of a subset that was picked to be rich in the highest values.

These sequences were tested on PfAP2-EXP AP2 domain (GST-tagged) (assay: gcPBM binding intensity (ln(normalized median fluorescence intensity)); higher = stronger DNA binding).
How it was run: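 Binding intensity is defined as the maximum Masliner-normalised natural-log median intensity across replicate spots for either probe orientation. It was measured on an Agilent 4 × 180k array of primer-extended double-stranded 36-bp intergenic genomic probes and negative controls, to which GST-tagged P. falciparum DNA-binding domains made in E. coli were applied for 1 h in 1× PBS with 1% milk, 0.2 mg/ml BSA, 0.5% salmon testes DNA and 0.03% Triton X-100. Detection was by Alexa488 anti-GST antibody and scanning at 488 nm.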

First: TGCTTTTATTTCTTCACACATATGTAAAAAAAAGAA [CACACA_site5906]
Second: AAAACATCAAAAATGTGTACATATATATATATATAT [XGTACX_site8884]
The “gcPBM binding intensity (ln)” value of the first is lower: 8.76 ± 0.42 for the first, 10.3 ± 0.21 for the second.

“AATCAAAACATTAAAAAGAAAAAATATATATATATA [CACACA_negctrl_site366]” and “AAAAAATACATCAAAAGAAACATATATATATATATA [GTGCAC_negctrl_site719]” are the same in “gcPBM binding intensity (ln)” value: 10.2 ± 0.26 for the first, 10.2 ± 0.67 for the second.

“AATATAAAATCAAGAAATTAAAAAAAAACAGAAAAC [CACACA_negctrl_site1004]” and “AAAACTATATTAATGTGTACACATCAAAATATTAAT [XGTACX_site6767]” are within error of each other in “gcPBM binding intensity (ln)” value: 8.93 ± 0.49 for the first, 8.65 ± 0.13 for the second.

“AAAACACAAAAAAAATGTACACATATATATATATAT [XGTACX_site8509]” and “ATCAAAAGAAAACACACACACATACATATATATATA [CACACA_site3795]” are within error of each other in “gcPBM binding intensity (ln)” value: 10 ± 0.38 for the first, 9.81 ± 0.28 for the second.

“AAAAAAAAGAAACACACACACATACACATAAATATA [CACACA_site3807]” and “TTATATAAAACATTAACACACAAAGAAAAAAAATTA [CACACA_site1793]” are within error of each other in “gcPBM binding intensity (ln)” value: 8.79 ± 0.47 for the first, 8.57 ± 0.47 for the second.

“TGGTAAATTTACCGTTGTACATTCATTTATAACATT [XGTACX_site8910]” and “TATATATAGCATATTTCACACACACCGAATGAATAT [CACACA_site9182]” are within error of each other in “gcPBM binding intensity (ln)” value: 8.68 ± 0.42 for the first, 8.64 ± 0.36 for the second.

“ATTGTGTTAATAAAATGTACATTTTCTCTACTTTAA [XGTACX_site1199]” and “TGTTCTAATTTTAATTGTACATATATACATATATAT [XGTACX_site7290]” are within error of each other in “gcPBM binding intensity (ln)” value: 8.8 ± 0.35 for the first, 8.46 ± 0.35 for the second.

“AAAAATATATAAAGAAAAAGAATATAATATAAAATA [GTGCAC_negctrl_site208]” and “AACATATTTATGATGTGTACCTACATAATAGAATTT [XGTACX_site141]” are within error of each other in “gcPBM binding intensity (ln)” value: 8.53 ± 0.38 for the first, 8.38 ± 0.32 for the second.

Going from “AAAAAGGTTATTGGTACACACATATGTATATATATA [CACACA_site552]” to “AAGGTAAAATATAAGTGTACTTTTTCTTAATCTTCG [XGTACX_site514]”, the “gcPBM binding intensity (ln)” value falls from 9.3 ± 0.057 to 8.31 ± 0.15.

“ATGGGAATATAATTATGTACATATAAAAATTATAAA [XGTACX_site5336]” and “AAAAAAAGGTAAAATTGTACATACGCACAAAAATAT [XGTACX_site2887]” are within error of each other in “gcPBM binding intensity (ln)” value: 8.62 ± 0.34 for the first, 8.73 ± 0.33 for the second.

“TGCAATTGTAAAGGCGCACACATATATATATATATA [CACACA_site4894]” and “TACAATTGTAAAGGCGCACACATATATATATATATA [CACACA_site1392]” are within error of each other in “gcPBM binding intensity (ln)” value: 10.1 ± 0.34 for the first, 10.3 ± 0.59 for the second.

Compared with “TTTTCCAGTAAATATTTTTTTATAATATTTATATAT [CACACA_negctrl_site387]”, “AAATATACATACATATGTACATATATATATATATAT [XGTACX_site8202]” is higher in “gcPBM binding intensity (ln)” value: 8.3 ± 0.4 for the first, 10.1 ± 0.45 for the second.

“TTATGTAAATAATTTTGTACTTAAATTATTATATAA [XGTACX_site1491]” and “ATGATGTGCAAGAGTAGTACACAATTTTGGGTTTAT [XGTACX_site501]” are within error of each other in “gcPBM binding intensity (ln)” value: 8.08 ± 0.4 for the first, 8.76 ± 0.39 for the second.

“AATAAAAAATATAACACAAATATGTATATATATATA [TGCATGCA_negctrl_site245]” and “ATATATATATATATAACACACGTGTATTTATCTGTA [CACACA_site5922]” are within error of each other in “gcPBM binding intensity (ln)” value: 9.81 ± 0.34 for the first, 9.99 ± 0.34 for the second.

Going from “ATATATATATATATAACACACGTGTATATATATGTA [CACACA_site3644]” to “TTTTTTTTTTTTTTGGGTACATAATAATAACAAGTG [XGTACX_site1034]”, the “gcPBM binding intensity (ln)” value falls from 10.2 ± 0.23 to 8.28 ± 0.32.

Compared with “TTTTTTTTTTTTTTATGTACGAAAGAAAAGCACATA [XGTACX_site8261]”, “ATTTAGTATTCGAAACGTACACATATATATATATAT [XGTACX_site3910]” is higher in “gcPBM binding intensity (ln)” value: 8.57 ± 0.27 for the first, 10.2 ± 0.4 for the second.

Compared with “TTTTATAAAGAACACAGACACACAAAGAAAGAACCA [CACACA_site4174]”, “TACATACAGAAACACACACACACATATATATATATA [CACACA_site2919]” is higher in “gcPBM binding intensity (ln)” value: 9.02 ± 0.6 for the first, 10 ± 0.28 for the second.

“AACACAAGAACAGAACGTACACACACATATATATAT [XGTACX_site7347]” and “ACAAGAACAGAACGTACACACACATATATATATATA [CACACA_site9143]” are within error of each other in “gcPBM binding intensity (ln)” value: 9.76 ± 0.16 for the first, 9.97 ± 0.39 for the second.

Going from “CATACACAGAAACACACACACATATATACATATATA [CACACA_site1094]” to “AAGAACAGAACGTACACACACATATATATATATATA [CACACA_site3457]”, the “gcPBM binding intensity (ln)” value rises from 8.59 ± 0.56 to 10.2 ± 0.23.

“CAAGAAACAGTGATACGTACACATATATATATATAT [XGTACX_site3229]” and “ATATATATATATATATGTACTGAATAAAGAACAAAA [XGTACX_site5400]” are within error of each other in “gcPBM binding intensity (ln)” value: 10.2 ± 0.32 for the first, 10.1 ± 0.42 for the second.

“AAAATAAAAATAACAACACACATATACTATAATATT [CACACA_site2769]” and “TTTCCTAGCACATGCACACAAAAAAAAAAAAAAAAA [CACACA_site1404]” are within error of each other in “gcPBM binding intensity (ln)” value: 8.7 ± 0.46 for the first, 8.35 ± 0.35 for the second.

“AATTAGATTTACTGAAGTACTTAATTTATTTTATTA [XGTACX_site3407]” and “ATTTATTAATTACCATGTATAAAAAATTATATAATA [CACACA_negctrl_site581]” are within error of each other in “gcPBM binding intensity (ln)” value: 8.85 ± 0.34 for the first, 8.19 ± 0.51 for the second.

“AATAAAAATAAAAATTGTACACTTTTTTAATATTTA [XGTACX_site892]” and “TTTTTTTTTTTTTCAAGTACATATATATATATATAA [XGTACX_site2098]” are within error of each other in “gcPBM binding intensity (ln)” value: 8.11 ± 0.25 for the first, 8.44 ± 0.45 for the second.

Going from “TACAAGCCCAATTCAAGTACATATATATATATATAT [XGTACX_site5569]” to “ATATAATTCAAATACAGTACATATACAATATATACA [XGTACX_site1191]”, the “gcPBM binding intensity (ln)” value falls from 10.2 ± 0.44 to 8.21 ± 0.3.

Going from “TATTATGTTATATATTGTACATGTTTATTGAAACAA [XGTACX_site5605]” to “ACTTCCTATATTTATGCATGCATTTTATTAAAAAAT [TGCATGCA_site747]”, the “gcPBM binding intensity (ln)” value rises from 8.66 ± 0.21 to 9.92 ± 0.16.

First: TGCATTTTCCTATTTGCATGCAATTAAAATATAGAA [TGCATGCA_site862]
Second: AAATAAAAATTACAAGCATGCATTTTCCTATTTGCA [TGCATGCA_site861]
The “gcPBM binding intensity (ln)” value of the first is higher: 10.2 ± 0.24 for the first, 8.56 ± 0.46 for the second.

“TTGTAAGAAAAACACACACACACATATATATATATA [CACACA_site795]” and “GTAAGAAACAGACACACACACATATATATATATATA [CACACA_site794]” are within error of each other in “gcPBM binding intensity (ln)” value: 10.1 ± 0.23 for the first, 10.2 ± 0.24 for the second.

Compared with “TGAACTCACGAGCACACACACACATATATATATATA [CACACA_site8248]”, “TAAACAGACATATAAACACACATATAAACAGACATA [CACACA_site7214]” is lower in “gcPBM binding intensity (ln)” value: 10.2 ± 0.34 for the first, 8.69 ± 0.56 for the second.

“AAAACAAACGGACACACACACATATATATATATATA [CACACA_site5924]” and “TGAACAGACGAGCACACACACACATATATATATATA [CACACA_site1019]” are within error of each other in “gcPBM binding intensity (ln)” value: 10.1 ± 0.32 for the first, 10.2 ± 0.26 for the second.

First: AACAGACGAAGACACACACACATATATATATATATA [CACACA_site1020]
Second: CATACAGACGAACACACACACATATAAATATAAATA [CACACA_site6443]
The “gcPBM binding intensity (ln)” value of the first is higher: 10.2 ± 0.21 for the first, 8.74 ± 0.55 for the second.

“AATGAACAGACGAGCACACACACACCCATATATATA [CACACA_site1018]” and “GTAAGAAACAGACACACACACATATAAATATAAATA [CACACA_site6515]” are within error of each other in “gcPBM binding intensity (ln)” value: 8.85 ± 0.35 for the first, 8.77 ± 0.64 for the second.

“GTAAGAAACGGACACACACACATATATATATATATA [CACACA_site4593]” and “AACAGACAGAAACACACACACATATATATATATATA [CACACA_site3394]” are within error of each other in “gcPBM binding intensity (ln)” value: 10.2 ± 0.23 for the first, 10 ± 0.41 for the second.
